Our source for the composite z-score, composite Z-score and z-score values is PubChem BioAssay.

One test concerns the target Albumin (Bos taurus) (UniProt P02769). Description: bovine serum albumin binders on microarray, profiling panel, artefact control for SMM control protein annotation, biochemical, small-molecule microarray, Alexa647 label, 635/667 nm fluorescence (AID 1118).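 Also: score merges 667 nm emission intensity and signal-to-noise per printed compound spot.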 The settings on record: BSA-A647 binding, fluorescence 635 nm, higher = more signal.
The nature of test [1]: small-molecule microarray binders of probe aXIP, primary screen, biochemical, NeuroSMM set, 635/667 nm fluorescence (AID 1119).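 Also: probe is the protein aXip251-270 applied at 1 µg/mL to compound-printed slides; binding of probe to printed compounds measured as 667 nm fluorescence plus signal to noise.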 Particulars: higher = more signal, called active from +8 up or from −8 down.
Test [2] is described as follows: small-molecule binders of probe aNOTCH3, primary screen, biochemical, small-molecule microarray, 635/667 nm fluorescence (AID 1120).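 Also: probe is a biotin-tagged antibody raised against NOTCH3 rather than NOTCH3 protein; score merges spot fluorescence near 667 nm with spot signal to noise.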 The settings on record: higher = more signal.
Test [3] can be described thus: small-molecule binders of probe aNOTCH2, primary screen, biochemical, small-molecule microarray, 635/667 nm fluorescence (AID 1121).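 Also: score merges feature fluorescence read at 667 nm with its signal to noise.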 The settings on record: higher = more signal.
For test [4], the target named is Carbonic anhydrase 2 (Homo sapiens) (UniProt P00918). Description: CAII small-molecule binders, profiling panel, biochemical, small-molecule microarray, Alexa647-labelled CAII (AID 1122). The settings on record: CAII-A647 binding fluorescence, higher = more signal.
Test [5] can be described thus: COS7 lysate on small-molecule microarray, probe aHis, 635 nm (AID 1123).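 Also: z-score combines 667nm fluorescence intensity with signal-to-noise per printed compound spot.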 Particulars: COS7 cell lysate, fluorescence, higher = more signal.
Test [6] can be described thus: compound binding in COS7 lysate, probe aLAP1, primary screen, cell lysate, small-molecule microarray (AID 1124).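 Also: lysate comes from COS7 cells expressing LAP1 and is applied at 0.3 µg/mL; score merges spot fluorescence near 667 nm with signal-to-noise over triplicate slides.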 The settings on record: probe aLAP1, fluorescence, higher = more signal.
In the next test the test system is Sam68 (KHDRBS1). Description: Sam68 small-molecule binders, primary screen, biochemical, small-molecule microarray, 635 nm fluorescence (AID 1125).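 Also: score merges 667 nm channel intensity with signal to noise over triplicate slides.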 The settings on record: small-molecule microarray binding, higher = more signal.
For test [7], the system named is Chordin-like protein 2 (CHRDL2). In words: CHRDL2 small-molecule binders, primary screen, biochemical, small-molecule microarray, 635 nm fluorescence (AID 1126).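 Also: printed compound slides probed with Chrdl2 protein at 4 µg/mL for 1 h at 4 C; score merges 667 nm emission intensity with signal to noise over three replicate slides.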 Particulars: small-molecule microarray binding, fluorescence 635 nm; higher = more signal.
The target of test [8] is Concanavalin-A (Canavalia ensiformis) (UniProt P02866). Description: ConA small-molecule binders, primary screen, artefact control for SMM control protein annotation, biochemical, small-molecule microarray, Alexa647 label, 635 nm (AID 1127).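 Also: z combines 667 nm emission intensity with signal-to-noise across three replicate slides.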 The settings on record: ConA-A647 binding fluorescence, higher = more signal.
Test [9] is described as follows: anti-His antibody binders, primary screen, artefact control for SMM control protein annotation, biochemical, small-molecule microarray, 635 nm fluorescence (AID 1128).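 Also: score merges feature fluorescence with signal-to-noise for each printed compound spot.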 Particulars: anti-His Alexa647 antibody binding, higher = more signal.
Test [10] deals with Human papillomavirus type 1a E7 protein (residues 1-88). Description: HPV1a E7 small-molecule binders, primary screen, biochemical, small-molecule microarray, residues 1-88, 635 nm (AID 1129). The settings on record: small-molecule microarray binding, fluorescence 635 nm; higher = more signal.
The target of test [11] is Focal adhesion kinase 1 (Homo sapiens) (UniProt Q05397). In words: small-molecule microarray binders of FAK, primary screen, biochemical, 635/667 nm fluorescence, BSA, DTT (AID 1130).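 Also: composite of spot emission at 667 nm and signal to noise over triplicate slides.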 Particulars: PTK2 binding, 635 nm fluorescence, higher = more signal.
Test [12] deals with Fibrinogen (Alexa647-labelled). In words: fibrinogen binders on compound microarrays, profiling panel, artefact control for SMM control-protein annotation, biochemical, small-molecule microarray, 635/667 nm fluorescence (AID 1131).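 Also: z-score merges 667 nm fluorescence with per-spot signal-to-noise over triplicate slides.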 The settings on record: fibrinogen-A647 binding fluorescence, higher = more signal.
In test [13] the target is Follistatin (Homo sapiens) (UniProt P19883). In words: follistatin binders on small-molecule microarrays, primary screen, biochemical, small-molecule microarray, 635/667 nm fluorescence (AID 1132). Particulars: FST binding, 635 nm fluorescence, higher = more signal.
The target in test [14] is Fibroblast growth factor 2 (Homo sapiens) (UniProt P09038). Description: FGF2 binders on small-molecule microarrays, primary screen, biochemical, small-molecule microarray, 635/667 nm fluorescence (AID 1133). The settings on record: small-molecule microarray binding, FGF2, fluorescence 635/667; higher = more signal.
A short description of test [15]: mitochondrial membrane potential change in A549 cells, profiling panel, cell-based, JC-1 fluorescence, basal, 24 h, 100 nL (AID 1138).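 Also: A549 lung adenocarcinoma cells under basal conditions with no added stimulus; test concentration not given here.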 Particulars: higher = more signal.
A further test has as its system Lefty1. In words: Lefty1 binders on small-molecule microarrays, primary screen, biochemical, small-molecule microarray, 635/667 nm fluorescence (AID 1139). The settings on record: small-molecule microarray binding, fluorescence 635/667; higher = more signal.
The subject of test [16] is wheat germ agglutinin (Triticum aestivum), Alexa647-labelled. In words: wheat germ agglutinin binders on compound microarrays, profiling panel, artefact control for SMM control-protein annotation, biochemical, small-molecule microarray, 635/667 nm fluorescence (AID 1140).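 Also: score merges 667 nm feature emission with signal to noise over triplicate slides.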 Particulars: WGA-A647 binding, 635 nm fluorescence, higher = more signal.
Test [17] addresses Luciferin 4-monooxygenase (Photinus pyralis) (UniProt P08659). In words: firefly luciferase enzyme inhibitors, primary screen, biochemical, luminescence, purified enzyme, 2006 set (AID 1141).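 Also: cell-free assay with purified firefly luciferase at 100 ng per well in PBS; test concentration not given here.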 Particulars: SteadyGlo luminescence, 30 min, higher = more signal, called active from +8 up or from −8 down.

The structures appear in SMILES notation. Activity calls are given as the source filed them.

Chain of Focal adhesion kinase 1 (Homo sapiens) (Q05397 whole entry, looked up): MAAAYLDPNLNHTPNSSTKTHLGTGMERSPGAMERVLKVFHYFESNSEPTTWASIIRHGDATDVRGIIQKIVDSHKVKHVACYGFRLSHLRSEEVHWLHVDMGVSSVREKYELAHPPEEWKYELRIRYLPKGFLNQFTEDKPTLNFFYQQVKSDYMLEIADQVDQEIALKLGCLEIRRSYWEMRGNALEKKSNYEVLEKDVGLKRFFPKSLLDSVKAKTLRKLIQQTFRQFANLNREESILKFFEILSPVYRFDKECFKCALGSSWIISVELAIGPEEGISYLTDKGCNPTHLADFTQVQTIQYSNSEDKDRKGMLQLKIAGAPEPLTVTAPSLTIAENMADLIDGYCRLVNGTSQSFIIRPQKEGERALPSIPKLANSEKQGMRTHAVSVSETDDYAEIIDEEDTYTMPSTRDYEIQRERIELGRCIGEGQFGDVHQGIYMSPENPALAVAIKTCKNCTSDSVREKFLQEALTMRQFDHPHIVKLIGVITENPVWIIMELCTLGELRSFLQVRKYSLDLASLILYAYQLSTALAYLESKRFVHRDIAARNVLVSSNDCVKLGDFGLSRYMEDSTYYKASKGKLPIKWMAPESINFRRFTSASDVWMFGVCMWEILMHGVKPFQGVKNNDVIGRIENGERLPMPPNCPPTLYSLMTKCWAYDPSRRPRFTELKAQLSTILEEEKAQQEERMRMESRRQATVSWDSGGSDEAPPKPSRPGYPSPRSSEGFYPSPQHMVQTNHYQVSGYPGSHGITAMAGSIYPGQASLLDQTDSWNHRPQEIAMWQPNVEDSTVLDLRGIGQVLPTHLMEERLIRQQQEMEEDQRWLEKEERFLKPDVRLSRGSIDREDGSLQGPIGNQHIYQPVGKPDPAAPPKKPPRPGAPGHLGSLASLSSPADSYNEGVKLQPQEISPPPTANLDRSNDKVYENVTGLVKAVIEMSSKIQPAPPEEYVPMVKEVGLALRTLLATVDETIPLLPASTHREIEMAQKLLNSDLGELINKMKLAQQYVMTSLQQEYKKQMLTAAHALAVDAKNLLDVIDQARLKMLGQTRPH
Chain of Concanavalin-A (Canavalia ensiformis) (P02866 whole entry, looked up): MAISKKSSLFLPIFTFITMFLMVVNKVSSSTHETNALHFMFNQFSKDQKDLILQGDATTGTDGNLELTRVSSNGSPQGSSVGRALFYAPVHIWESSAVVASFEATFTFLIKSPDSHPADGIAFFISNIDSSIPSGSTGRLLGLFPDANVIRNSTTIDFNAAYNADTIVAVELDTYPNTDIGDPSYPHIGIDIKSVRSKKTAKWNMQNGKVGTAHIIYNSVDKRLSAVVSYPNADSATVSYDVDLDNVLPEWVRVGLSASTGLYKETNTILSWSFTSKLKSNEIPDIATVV
Chain of Fibroblast growth factor 2 (Homo sapiens) (P09038 whole entry, looked up): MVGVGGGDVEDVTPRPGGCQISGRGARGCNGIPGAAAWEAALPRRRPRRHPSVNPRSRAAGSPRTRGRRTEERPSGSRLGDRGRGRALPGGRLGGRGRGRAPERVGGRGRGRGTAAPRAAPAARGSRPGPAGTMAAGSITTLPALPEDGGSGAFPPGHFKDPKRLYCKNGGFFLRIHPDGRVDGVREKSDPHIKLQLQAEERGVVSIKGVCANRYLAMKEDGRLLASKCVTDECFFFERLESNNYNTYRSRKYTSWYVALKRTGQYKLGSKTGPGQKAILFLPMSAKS
Chain of Luciferin 4-monooxygenase (Photinus pyralis) (P08659 whole entry, looked up): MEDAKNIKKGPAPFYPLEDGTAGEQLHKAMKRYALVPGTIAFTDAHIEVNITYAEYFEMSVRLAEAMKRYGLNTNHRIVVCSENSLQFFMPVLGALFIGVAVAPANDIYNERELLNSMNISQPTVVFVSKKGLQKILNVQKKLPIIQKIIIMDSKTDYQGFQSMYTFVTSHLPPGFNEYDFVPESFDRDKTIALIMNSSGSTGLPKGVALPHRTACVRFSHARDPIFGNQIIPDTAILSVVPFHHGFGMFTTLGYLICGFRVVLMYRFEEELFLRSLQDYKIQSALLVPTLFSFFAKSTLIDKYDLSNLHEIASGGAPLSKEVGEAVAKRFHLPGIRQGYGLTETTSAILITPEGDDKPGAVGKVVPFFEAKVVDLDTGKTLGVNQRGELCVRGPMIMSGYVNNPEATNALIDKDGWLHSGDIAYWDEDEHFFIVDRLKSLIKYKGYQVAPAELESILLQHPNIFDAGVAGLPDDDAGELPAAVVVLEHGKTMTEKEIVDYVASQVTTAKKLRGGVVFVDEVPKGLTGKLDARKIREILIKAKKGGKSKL
Chain of Follistatin (Homo sapiens) (P19883 whole entry, looked up): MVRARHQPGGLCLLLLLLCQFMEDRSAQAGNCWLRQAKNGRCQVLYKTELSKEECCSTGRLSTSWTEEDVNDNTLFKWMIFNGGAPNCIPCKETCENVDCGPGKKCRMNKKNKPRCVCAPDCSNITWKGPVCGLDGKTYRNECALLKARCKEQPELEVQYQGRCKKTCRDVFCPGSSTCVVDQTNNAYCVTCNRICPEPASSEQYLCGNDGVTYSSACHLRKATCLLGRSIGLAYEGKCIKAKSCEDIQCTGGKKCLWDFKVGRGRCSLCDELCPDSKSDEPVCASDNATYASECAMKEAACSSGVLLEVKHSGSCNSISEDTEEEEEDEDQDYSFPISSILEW
Chain of Albumin (Bos taurus) (P02769 whole entry, looked up): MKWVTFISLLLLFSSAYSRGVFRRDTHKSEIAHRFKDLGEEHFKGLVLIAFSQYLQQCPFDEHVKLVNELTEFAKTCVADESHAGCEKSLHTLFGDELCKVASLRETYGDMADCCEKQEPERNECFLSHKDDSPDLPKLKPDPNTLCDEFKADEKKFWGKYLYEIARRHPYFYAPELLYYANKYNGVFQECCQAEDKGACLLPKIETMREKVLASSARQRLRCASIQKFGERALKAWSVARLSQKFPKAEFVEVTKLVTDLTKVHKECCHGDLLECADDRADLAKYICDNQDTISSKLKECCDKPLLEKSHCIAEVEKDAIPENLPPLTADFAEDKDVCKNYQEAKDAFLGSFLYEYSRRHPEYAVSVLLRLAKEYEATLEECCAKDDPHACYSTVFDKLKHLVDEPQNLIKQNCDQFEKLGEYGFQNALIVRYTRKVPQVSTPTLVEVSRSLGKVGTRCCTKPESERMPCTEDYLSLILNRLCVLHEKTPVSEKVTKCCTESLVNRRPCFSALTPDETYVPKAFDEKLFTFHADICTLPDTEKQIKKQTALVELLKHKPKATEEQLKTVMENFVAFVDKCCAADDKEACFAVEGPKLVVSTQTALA

`C=COC[C@H]1CN2[C@@H](CC[C@@H](C)[C@@H]2c2ccc(Br)cc2)C(=O)O1`: the composite z-score worked out at 0.496 in the test with Albumin (Bos taurus); 0.0999 in test [2]; 0.0877 in test [3]; 0.459 in [4]; 0.807 in [5]; 0.446 in [6]. Further, the composite z-score turned out to be 1.33 in the test with Sam68 (KHDRBS1); 0.664 in [7]; 1.03 in [8]; 1.25 in test [9]; 0.394 in test [10]; 0.0351 in test [11]. The composite z-score in test [12] stood at 0.673; in test [13], 0.504; in test [14], 0.706; in the test with Lefty1, 0.51; in [16], 0.276. Moreover, in [1], the composite Z-score is -0.0224 (inactive). Also, the z-score was 0.587 in test [15] and -2.84 (inactive) in test [17].

In the case of `O=C1C2C=CC(C(O)c3ccc([N+](=O)[O-])cc3)N(Nc3ccc([N+](=O)[O-])cc3)C2C(=O)N1c1ccccc1` (stereo not given), the composite z-score is 0.921 in the test with Albumin (Bos taurus); 0.351 in test [2]; 0.0518 in test [3]; 0.661 in test [4]; 2.71 in test [5]; 0.789 in [6]. Further, the composite z-score with Sam68 (KHDRBS1) is 1.29; in test [7] it was -0.256; in test [8], 1.19; in test [9], 0.953; in [10], 1.24; in test [11] it was 0.719. For the same compound, the composite z-score in test [12] is 0.952; in [13] it was -0.0127; in test [14], -0.519; with Lefty1, -0.139; in [16], 1.37. Besides, in [1], the composite Z-score is 0.373 (inactive). For the same compound, the z-score in test [15] is -1.95; in test [17], 0.319 (inactive).

On to `CCN1C(=O)[C@H]2[C@H]3[C@H](O)[C@H](O)CC(=NOCc4ccccc4)[C@@H]3CC[C@H]2C1=O`, for which the composite z-score with Albumin (Bos taurus) is -0.0633; in [2], 0.302; in test [3], -0.186; in [4], 0.0453; in test [5], 0.37; in test [6] it was 1.74. Besides, the composite z-score with Sam68 (KHDRBS1) was 0.598; in test [7], 0.589; in test [8] it was 0.7; in test [9], 0.119; in test [10], 0.65; in [11], -0.0096. Also, the composite z-score in test [12] is 0.306; in test [13], 0.276; in test [14], 0.232; with Lefty1, 0.538; in test [16], 0.0953. In addition, the composite Z-score in [1] is 1.92 (inactive). Further, the z-score is 1.89 in test [15] and -1.23 (inactive) in [17].

`CC(C)NC(=O)[C@@]1(c2ccc([N+](=O)[O-])cc2)CC(=O)N(CC23CC4CC(CC(C4)C2)C3)[C@@H]1c1ccc(CO)cc1I`: the composite z-score is -0.0212 in the test with Albumin (Bos taurus); 0.299 in test [2]; 0.23 in test [3]; 0.241 in test [4]; 0.997 in test [5]; 1.04 in test [6]. Further, the composite z-score was 1.27 in the test on Sam68 (KHDRBS1); 0.111 in test [7]; 0.93 in test [8]; 0.0833 in test [9]; 1.14 in test [10]; 0.457 in [11]. In addition, the composite z-score in test [12] is -0.206; in test [13], 1.06; in [14], 0.444; with Lefty1, -0.167; in test [16], 0.403. Moreover, the composite Z-score in test [1] is 0.567 (inactive). Further, the values for the z-score in [15] and in test [17] were 1.01 and 0.355 (inactive), respectively.

In the case of `COC(=O)CC=C[C@@H](C)[C@H](OC)c1ccccc1Br`, the composite z-score in the test with Albumin (Bos taurus) was -0.335; in test [2], 0.0985; in test [3] it was -0.0684; in test [4] it was -0.0896; in test [5] it was -0.453; in [6] it was 0.1. Moreover, the composite z-score with Sam68 (KHDRBS1) is -0.0689; in test [7] it was 0.508; in [8], -0.24; in test [9] it was -0.457; in test [10], 0.0434; in [11], -0.0378. In addition, the composite z-score in [12] is -0.47; in test [13] it was 0.209; in test [14], 0.182; in the test on Lefty1, 0.0835; in test [16], -0.602. The composite Z-score in test [1] is 0.0948 (inactive). Besides, the z-score in test [15] is 0.688; in test [17], -0.384 (inactive).
